From the supplement of paper PMC8975748
Structures can show the parent of a compound that is named as a salt.

system: Saccharomyces cerevisiae BY4741 SeMeCo community; assay: z-score of subpopulation abundance vs DMSO median, subpopulation auxotrophic for HM; higher = larger share of this subpopulation than in DMSO controls; conditions: 10 µM; 24 h; SM minimal medium; subpopulation (auxotrophy): HM
Method in brief: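 A community of Saccharomyces cerevisiae BY4741 was built from four plasmids that each restored one auxotrophy and encoded a distinct fluorescent protein. Pre-grown overnight to OD600 1.0 and diluted to 0.3, it was dispensed at 70 µl into 384-well plates acoustically predosed with library drugs for a final 10 µM, and grown 24 h in minimal SM medium. Cells were then paraformaldehyde-fixed and imaged by automated confocal microscopy. Thresholds and autofluorescence correction came from single-auxotroph fluorescent strains, and each subpopulation's abundance was scored as a z-score relative to the vehicle-well median.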

| Structure (SMILES) | z-score of subpopulation abundance |
| --- | --- |
| CN[C@@H]1[C@H](O[C@H]2[C@H](O[C@H]3[C@H](O)[C@@H](O)[C@H](NC(=N)N)[C@@H](O)[C@@H]3NC(=N)N)O[C@@H](C)[C@]2(O)CO)O[C@@H](CO)[C@H](O)[C@H]1O [Dihydrostreptomycin sulfate] | -0.91 |
| C=CCc1ccc(O)c(-c2ccc(O)c(CC=C)c2)c1 [Honokiol] | -0.9 |
| COCC(=O)Nc1cc(Sc2ccccc2)ccc1N=C(NC(=O)OC)NC(=O)OC [Febantel] | 1.62 |
| Cc1ccsc1/C=C/C1=NCCCN1C [Morantel tartrate] | -0.19 |
| CCn1cc(C(=O)O)c(=O)c2cc(F)c(N3CCNCC3)cc21 [Norfloxacin] | 0.41 |
| CC[C@H]1OC(=O)C[C@@H](O)[C@H](C)[C@@H](O[C@@H]2O[C@H](C)[C@@H](O[C@H]3C[C@@](C)(O)[C@@H](O)[C@H](C)O3)[C@H](N(C)C)[C@H]2O)[C@@H](CC=O)C[C@@H](C)C(=O)/C=C/C(C)=C/[C@@H]1CO[C@@H]1O[C@H](C)[C@@H](O)[C@@H](OC)[C@H]1OC [Tylosin] | 0.74 |
| COC(=O)C1=C(C)NC(C)=C(C(=O)OC2CCCN(Cc3ccccc3)C2)C1c1cccc([N+](=O)[O-])c1 (stereo not given) [Benidipine HCl] | 0.86 |
| CC1=C[C@H]2C(=O)O[C@H]3C[C@@H](C/C=C(\C)C[C@@H](C)/C=C/C=C4\CO[C@H](/C1=N\O)[C@@]42O)O[C@@]1(CC[C@H](C)[C@@H](C)O1)C3.CC[C@H]1O[C@]2(CC[C@@H]1C)C[C@@H]1C[C@@H](C/C=C(\C)C[C@@H](C)/C=C/C=C3\CO[C@@H]4/C(=N\O)C(C)=C[C@@H](C(=O)O1)[C@]34O)O2 [Milbemycin Oxime] | 0.15 |
| CC1=Nc2ccc(Cl)cc2S(=O)(=O)N1 [Diazoxide] | -0.62 |
| O=C(O)c1cc(O)c2c(c1)[C@H]([C@H]1c3cc(C(=O)O)cc(O)c3C(=O)c3c(O[C@@H]4O[C@H](CO)[C@@H](O)[C@H](O)[C@H]4O)cccc31)c1cccc(O[C@@H]3O[C@H](CO)[C@@H](O)[C@H](O)[C@H]3O)c1C2=O [Sennoside A] | -1.46 |
| Oc1ccc([C@H]2COc3cc(O)ccc3C2)cc1 [Equol] | 0.47 |
| COc1ccc2cc(CCC(C)=O)ccc2c1 [Nabumetone] | -0.96 |
| CO/N=C(\C(=O)N[C@@H]1C(=O)N2C(C(=O)O)=C(CSc3nc(=O)c(O)nn3C)CS[C@H]12)c1csc(N)n1 [Ceftriaxone Sodium Trihydrate] | -1.19 |
| CO/N=C(\C(=O)N[C@@H]1C(=O)N2C(C(=O)OC(C)OC(C)=O)=C(COC(N)=O)CS[C@H]12)c1ccco1 (stereo not given in full) [Cefuroxime axetil] | -0.74 |
| CNCCCN1c2ccccc2CCc2ccccc21 [Desipramine Hydrochloride] | 0.82 |
| CCCCCOc1ccccc1/C(=C\SC)n1ccnc1 [Neticonazole Hydrochloride] | 3.53 |
| CC(C(=O)O)c1ccc2c(c1)[nH]c1ccc(Cl)cc12 (stereo not given) [Carprofen] | -2.19 |
| CCC(C)n1ncn(-c2ccc(N3CCN(c4ccc(OCC5COC(Cn6cncn6)(c6ccc(Cl)cc6Cl)O5)cc4)CC3)cc2)c1=O (stereo not given) [Itraconazole] | 7.45 |
| C=CCN1CCCC1CNC(=O)c1cc2nn[nH]c2cc1OC (stereo not given) [Alizapride HCl] | -0.31 |
| CO/N=C(\C(=O)N[C@@H]1C(=O)N2C(C(=O)O)=C(CSc3nc(C)c(CC(=O)O)s3)CS[C@H]12)c1csc(N)n1 [Cefodizime Sodium] | -0.46 |
| C[C@H](NCc1ccc(OCc2cccc(F)c2)cc1)C(N)=O [Safinamide Mesylate] | 1.04 |
| N=C(N)NS(=O)(=O)c1ccc(N)cc1 [Sulfaguanidine] | -0.09 |
| C=C[C@H]1CN2CC[C@H]1C[C@@H]2[C@@H](O)c1ccnc2ccc(OC)cc12 [Quinidine sulfate] | 1.23 |
| O=C(Nc1ccc(Oc2ccc(Cl)cc2)c(Cl)c1)c1cc(I)cc(I)c1O [Rafoxanide] | 0.8 |
| Nc1nc(N)c2nc(-c3ccccc3)c(N)nc2n1 [Triamterene] | 3.53 |
| CC(=O)N1CCN(c2ccc(OCC3COC(Cn4ccnc4)(c4ccc(Cl)cc4Cl)O3)cc2)CC1 (stereo not given) [Ketoconazole] | -1.06 |
| Cc1onc(-c2ccccc2)c1C(=O)N[C@@H]1C(=O)N2[C@@H]1SC(C)(C)[C@@H]2C(=O)O [Oxacillin sodium monohydrate] | -0.14 |
| CC[C@H]1OC(=O)[C@H](C)[C@@H](O[C@H]2C[C@@](C)(OC)[C@@H](O)[C@H](C)O2)[C@H](C)[C@@H](O[C@@H]2O[C@H](C)C[C@H](N(C)C)[C@H]2O)[C@](C)(O)C[C@@H](C)C(=O)[C@H](C)[C@@H](O)[C@]1(C)O [Erythromycin thiocyanate] | 0.23 |
| CCn1cc(C(=O)O)c(=O)c2cc(F)c(N3CCNC(C)C3)c(F)c21 (stereo not given) [Lomefloxacin HCl] | 1.66 |
| CNS(=O)(=O)CCc1ccc2[nH]cc(C3CCN(C)CC3)c2c1 [Naratriptan HCl] | -0.44 |
